Results published in PubChem BioAssay.
Calls of active or inactive are those of the source.

Tests used:
[1] = optical density shifts of acrAB sulA E. coli – strain DRC41, OD650, 48 h, E. coli filamentation inducer project, primary screen (AID 1152); conditions: higher = more signal, called active from +8 up or from −8 down;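 also: E. coli MC1000 strain DRC41 lacking acrAB efflux pump and sulA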
[2] = probe aLefty1 binding on compound microarray – biochemical, small-molecule microarray, 635/667 nm fluorescence, primary screen (AID 1153); conditions: higher = more signal;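 also: score merges spot fluorescence with signal-to-noise ratio from the scanned slide images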
[3] = plasmodial surface anion channel blockers, osmotic lysis – cell-based, P. falciparum Indochina, OD700, 1 h, primary screen (AID 1154); conditions: P. falciparum Indochina infected RBC osmotic lysis, higher = more signal, called active from +8 up or from −8 down
[4] = plasmodial surface anion channel blockers, osmotic lysis – cell-based, P. falciparum Indochina, OD700, 2 h, primary screen (AID 1155);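 also: lysis reports solute entry through the parasite surface anion channel PSAC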; conditions: P. falciparum Indochina infected erythrocytes, higher = more signal, called active from +8 up or from −8 down
[5] = changes in parasitized red cell lysis, either direction – P. falciparum Indochina, OD700, 3 h, PSAC antagonist project, primary screen (AID 1156); conditions: P. falciparum-infected erythrocytes, osmotic lysis, higher = more signal, called active from +8 up or from −8 down
[6] = plasmodial surface anion channel blockers, osmotic lysis – cell-based, P. falciparum Indochina, OD700, 18 h, primary screen (AID 1157); conditions: P. falciparum Indochina infected erythrocytes, osmotic lysis OD700, 18 h; higher = more signal, called active from +8 up or from −8 down
[7] = S6 kinase pathway phospho-S6 level changes – cell-based, A549, cytoblot, luminescence, serum-stimulated, primary screen (AID 1158); conditions: 5 h, higher = more signal;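 also: serum-stimulated A549 lung adenocarcinoma cells; signal is phosphorylated S6 detected by cytoblot immunostaining with HRP secondary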
[8] = target: NADPH oxidase 2 (Homo sapiens) (UniProt P04839); assay: compounds shifting NOX2 Amplex Red fluorescence – cell-based, HEK293-NOX2, PMA-stimulated, NOX inhibitor project, primary screen (AID 1159); conditions: 45 min, higher = more signal, called active from +8 up or from −8 down; also: test concentration not given here
[9] = target: NADPH oxidase 4 (Homo sapiens) (UniProt Q9NPH5); assay: compounds shifting NOX4 Amplex Red fluorescence – cell-based, HEK293-NOX4, tetracycline-induced, NOX inhibitor project, primary screen (AID 1160); conditions: HEK293-NOX4, Amplex Red H2O2 fluorescence, 45 min; higher = more signal, called active from +8 up or from −8 down
[10] = target: NADPH oxidase 5 (Homo sapiens) (UniProt Q96PH1); assay: compounds shifting NOX5 Amplex Red fluorescence – cell-based, HEK293-NOX5, NOX inhibitor project, primary screen (AID 1161); conditions: HEK293-NOX5, ionomycin, 45 min, higher = more signal
[11] = compound effects on lung adenocarcinoma cell viability – A549, calcein-AM fluorescence, 48 h, basal, profiling panel (AID 1162); conditions: higher = more signal; also: test concentration not given here
[12] = compound effects on differentiated 3T3-L1 adipocyte viability – cell-based, 3T3-L1 adipocytes, calcein-AM fluorescence, 48 h, basal, profiling panel (AID 1163); conditions: 3T3-L1 adipocytes viability, higher = more signal; also: test concentration not given here
[13] = compound effects on hepatocellular carcinoma cell viability – HepG2, calcein-AM fluorescence, 48 h, basal, profiling panel (AID 1164); conditions: higher = more signal; also: test concentration not given here
[14] = compound effects on multiple myeloma cell viability – MM1S, calcein-AM fluorescence, 48 h, basal, profiling panel (AID 1165); conditions: higher = more signal; also: test concentration not given here
[15] = calcein-AM signal in unstimulated myeloma cells – cell-based, calcein-AM fluorescence, 48 h, PK04 Diversity Set, profiling panel (AID 1166); conditions: RPMI8226 myeloma viability, higher = more signal;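 also: cells grown under basal conditions without added stimulus; test concentration not given here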
[16] = JC-1 mitochondrial signal, unstimulated HepG2 cells – cell-based, JC-1 fluorescence, 24 h, 100 nL compound, profiling panel (AID 1167); conditions: HepG2 mitochondrial potential, higher = more signal; also: test concentration not given here
[17] = JC-1 mitochondrial signal, unstimulated adipocytes – cell-based, JC-1 fluorescence, 3T3-L1 adipocytes, 24 h, 100 nL compound, profiling panel (AID 1168); conditions: JC-1 mitochondrial fluorescence, higher = more signal, called active from +8 up or from −8 down; also: test concentration not given here
[18] = JC-1 mitochondrial signal, unstimulated myeloma cells – cell-based, JC-1 fluorescence, RPMI8226, 24 h, 100 nL compound, profiling panel (AID 1169); conditions: JC-1 mitochondrial potential fluorescence, higher = more signal; also: test concentration not given here
[19] = JC-1 mitochondrial signal, unstimulated MM1S myeloma – cell-based, JC-1 fluorescence, 24 h, 100 nL compound, profiling panel (AID 1170); conditions: MM1S mitochondrial potential, higher = more signal; also: test concentration not given here
[20] = resazurin metabolic signal in A549 cells – cell-based, resazurin fluorescence, 24 h, PK04 Diversity Set, profiling panel (AID 1171); conditions: A549 viability, higher = more signal, called active from +8 up or from −8 down; also: test concentration not given here

Sequence of NADPH oxidase 2 (Homo sapiens) (P04839 whole entry, looked up): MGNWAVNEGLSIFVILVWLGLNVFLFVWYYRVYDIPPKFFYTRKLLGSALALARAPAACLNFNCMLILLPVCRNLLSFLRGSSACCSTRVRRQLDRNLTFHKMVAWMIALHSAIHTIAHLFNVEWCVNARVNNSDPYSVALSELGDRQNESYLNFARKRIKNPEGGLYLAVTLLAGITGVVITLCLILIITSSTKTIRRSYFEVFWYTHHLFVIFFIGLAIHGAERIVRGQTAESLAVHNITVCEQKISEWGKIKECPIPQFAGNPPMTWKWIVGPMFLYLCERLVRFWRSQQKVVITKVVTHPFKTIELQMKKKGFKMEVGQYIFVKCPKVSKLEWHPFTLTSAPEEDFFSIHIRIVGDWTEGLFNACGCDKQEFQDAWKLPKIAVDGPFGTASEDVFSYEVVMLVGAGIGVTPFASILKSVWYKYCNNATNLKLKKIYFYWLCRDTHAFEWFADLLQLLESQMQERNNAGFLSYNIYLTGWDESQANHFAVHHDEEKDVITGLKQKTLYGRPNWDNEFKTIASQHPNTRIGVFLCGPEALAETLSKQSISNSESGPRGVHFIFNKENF
Sequence of NADPH oxidase 4 (Homo sapiens) (Q9NPH5 whole entry, looked up): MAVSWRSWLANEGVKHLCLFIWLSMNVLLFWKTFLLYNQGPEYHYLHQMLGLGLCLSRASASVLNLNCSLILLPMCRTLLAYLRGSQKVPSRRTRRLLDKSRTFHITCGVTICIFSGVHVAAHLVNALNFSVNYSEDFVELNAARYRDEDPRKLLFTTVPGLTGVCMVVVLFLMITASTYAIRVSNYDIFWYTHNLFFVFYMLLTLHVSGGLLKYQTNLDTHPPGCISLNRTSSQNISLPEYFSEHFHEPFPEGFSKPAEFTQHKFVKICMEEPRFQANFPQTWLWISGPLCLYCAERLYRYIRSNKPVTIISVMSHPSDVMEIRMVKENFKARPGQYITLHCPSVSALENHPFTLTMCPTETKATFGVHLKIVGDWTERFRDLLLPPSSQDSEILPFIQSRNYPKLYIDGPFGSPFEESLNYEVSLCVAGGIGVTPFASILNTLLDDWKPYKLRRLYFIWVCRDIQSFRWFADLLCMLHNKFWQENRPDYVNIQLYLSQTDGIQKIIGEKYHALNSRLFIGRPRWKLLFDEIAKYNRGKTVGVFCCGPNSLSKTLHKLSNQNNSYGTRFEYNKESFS
Sequence of NADPH oxidase 5 (Homo sapiens) (Q96PH1 whole entry, looked up): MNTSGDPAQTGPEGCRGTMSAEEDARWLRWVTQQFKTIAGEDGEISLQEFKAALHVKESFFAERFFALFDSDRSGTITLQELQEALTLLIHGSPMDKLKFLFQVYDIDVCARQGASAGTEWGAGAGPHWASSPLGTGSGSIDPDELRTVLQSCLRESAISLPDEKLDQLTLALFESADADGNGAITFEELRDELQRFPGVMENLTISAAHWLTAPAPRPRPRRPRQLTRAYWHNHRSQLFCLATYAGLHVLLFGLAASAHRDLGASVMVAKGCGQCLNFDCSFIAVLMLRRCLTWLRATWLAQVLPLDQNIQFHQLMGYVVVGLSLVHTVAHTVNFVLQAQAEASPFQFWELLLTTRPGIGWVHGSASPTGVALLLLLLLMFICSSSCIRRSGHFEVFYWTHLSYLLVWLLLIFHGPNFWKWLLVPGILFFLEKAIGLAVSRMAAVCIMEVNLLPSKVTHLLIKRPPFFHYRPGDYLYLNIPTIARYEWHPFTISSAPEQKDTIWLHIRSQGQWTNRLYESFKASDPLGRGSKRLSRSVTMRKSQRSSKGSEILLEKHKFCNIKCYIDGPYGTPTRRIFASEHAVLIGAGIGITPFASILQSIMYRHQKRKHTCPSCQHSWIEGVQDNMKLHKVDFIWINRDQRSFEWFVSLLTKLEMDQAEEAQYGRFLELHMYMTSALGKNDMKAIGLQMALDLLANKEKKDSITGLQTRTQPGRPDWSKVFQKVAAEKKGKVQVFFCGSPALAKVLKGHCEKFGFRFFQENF

Compound	z-score [1]	composite z-score [2]	z-score [3]	z-score [4]	z-score [5]	z-score [6]	z-score [7]	z-score [8]	z-score [9]	z-score [10]	z-score [11]	z-score [12]	z-score [13]	z-score [14]	z-score [15]	z-score [16]	z-score [17]	z-score [18]	z-score [19]	z-score [20]
CCOC(=O)[C@H](Cc1ccccc1)NC(=O)CCC1CC(OC(=O)NCc2ccc3c(c2)OCO3)CC2(CCCC(COC(=O)NCCOc3ccccc3)O2)O1 (stereo not given in full)	0.0897 (inactive)	-0.239	-1.84 (inactive)	0.179 (inactive)	-0.0818 (inactive)	0.0514 (inactive)	-0.138	0.339 (inactive)	0.519 (inactive)	0.653	-0.794	-0.317	0.184	0.322	0.0039	2.45	0.808 (inactive)	-0.0508	-1.17	0.198 (inactive)
CCOC(=O)[C@H](CC(C)C)NC(=O)CCC1CC(OC(=O)NCc2ccc3c(c2)OCO3)CC2(CCCC(COC(=O)NCCC(C)C)O2)O1 (stereo not given in full)	-0.213 (inactive)	-0.768	2.17 (inactive)	-0.299 (inactive)	-0.443 (inactive)	0.0255 (inactive)	-0.0096	0.246 (inactive)	0.115 (inactive)	0.165	0.0634	-0.0921	-0.231	0.473	0.403	0.449	0.135 (inactive)	-0.938	-0.155	0.704 (inactive)
COCOc1ccc(Br)cc1C(=O)C=Cc1ccc2c(c1)OCO2	0.677 (inactive)	-0.103	8.25 (active)	-0.0749 (inactive)	0.365 (inactive)	-1.11 (inactive)	0.835	0.187 (inactive)	0.138 (inactive)	-1.03	-0.206	-0.342	-2.2	-3.48	-3.81	1.28	0.0274 (inactive)	-1.12	-2.71	-1.56 (inactive)
CC(=O)OC[C@H]1O[C@@H](ON=C(C)CCN2CCCCc3nc(C)c(C)cc32)[C@H](OC(C)=O)[C@@H](OC(C)=O)[C@@H]1OC(C)=O	-0.998 (inactive)	-0.0601	-0.323 (inactive)	-0.558 (inactive)	1.16 (inactive)	-1.5 (inactive)	0.314	-1.31 (inactive)	-1.24 (inactive)	-2.54	-1.33	1.58	-0.716	0.224	-2.19	0.203	0.327 (inactive)	-0.832	-0.411	-0.101 (inactive)
CO[C@@H]1COC(=O)[C@H](CCSC)NC(=O)CC=C[C@@H](C)COC(=O)[C@@H]2CCCN2C(=O)CC=C[C@H]1C	-0.785 (inactive)	0.224	0.911 (inactive)	0.727 (inactive)	0.537 (inactive)	0.354 (inactive)	-0.235	-2.15 (inactive)	-0.045 (inactive)	0.887	-0.25	-0.094	0.182	0.105	0.339	0.754	0.579 (inactive)	-0.79	0.326	0.285 (inactive)
COC(=O)[C@H](C)NC(=O)CCC1CC(OC(=O)NCCc2ccc(F)cc2)CC2(CCCC(COC(=O)NCc3ccccc3)O2)O1 (stereo not given in full)	-1.03 (inactive)	0.0367	-0.622 (inactive)	-0.694 (inactive)	-0.384 (inactive)	-0.268 (inactive)	0.788	0.0624 (inactive)	-0.0206 (inactive)	0.519	-0.101	-0.0012	0.601	0.756	-0.484	0.995	0.553 (inactive)	0.265	-0.579	0.896 (inactive)
O=C1C[C@H](c2ccccc2)[C@H](c2ccc(Br)cc2)O1	-1.16 (inactive)	-0.464	-0.142 (inactive)	-1.13 (inactive)	-0.0291 (inactive)	-1.6 (inactive)	1.61	0.146 (inactive)	-0.255 (inactive)	-0.446	1.43	0.172	-0.0656	0.342	1.08	1.19	0.268 (inactive)	0.563	0.891	-0.317 (inactive)
CCCCOC(OCCCC)C(O)CSc1ccc2ccccc2c1 (stereo not given)	0.278 (inactive)	-0.103	5.46 (inactive)	0.667 (inactive)	-1.43 (inactive)	0.248 (inactive)	-0.455	-0.28 (inactive)	-0.657 (inactive)	-3.7	-1.28	-0.809	0.0428	-2.77	-1.04	-0.36	-0.239 (inactive)	0.591	-0.285	-0.911 (inactive)
CC(CCN1CCc2nc(-c3ccccc3)c(-c3ccccc3)cc2C1)=NOC(C)CN1CCCc2nc(C)c(C)cc21 (stereo not given)	-0.115 (inactive)	0.0956	3.04 (inactive)	0.494 (inactive)	0.959 (inactive)	0.268 (inactive)	-0.56	-5.56 (inactive)	-0.946 (inactive)	-3.15	1.23	0.301	0.69	-2.9	-0.616	6.43	-1.28 (inactive)	-0.866	-0.881	0.289 (inactive)
